HT1080 IDH1KD tx = toxicity to HT-1080 IDH1 knockdown cells (counter line). HT-1080 IDH1 knockdown viability, ATP luminescence, 48 h. actives 2% (n = 360,000). Potency, µM (highest dose often 46.1 µM), inactives show at the top dose activity, negative = toxicity, actives largely listed as cytotoxic;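 also: potency is read from the fitted curve at half-maximal effect; 0% = DMSO wells and -100% = cell-free medium wells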
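Viability of IDH1-knockdown HT-1080 fibrosarcoma cells was assessed by CellTiter-Glo after 48 h at 37 °C with titrated compound; concentration-effect curves were classified by fit quality and response size.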
HT1080-NT tox = kills 2HG-producing HT-1080-NT fibrosarcoma cells. HT-1080-NT fibrosarcoma viability, CellTiter-Glo ATP luminescence, 48 h. Potency, µM (doses to about 46.1 µM), without a hit: at the top dose activity, negative = less viability, hits mostly cytotoxic. actives 1.6% (n = 360,000). AID 686970;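 also: NT is the 2HG producing partner of a matched IDH1 knockdown line; potency is read from the fitted curve at half-maximal effect; 0% = DMSO-treated cells and -100% = media-only wells without cells; nearly all actives have a fitted effect of over 55% in size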
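Compounds were tested in concentration-response format on HT-1080-NT cells for 48 hours at 37 degrees C. Cell viability came from CellTiter-Glo luminescence; curves were classified by r2, response magnitude and activity.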
DT40 TDP1 no CPT = qHTS for Inhibitors of human tyrosyl-DNA phosphodiesterase 1 (TDP1): qHTS in cells in absence of CPT; Potency, µM (doses to about 46.2 µM), inactives show at the top dose activity change, negative = growth inhibition, usual class: inhibitors; DT40 Tdp1-/- hTDP1 cells, no CPT, ATP luminescence, 48 h; actives 15% (n = 420,000); also: potency is read from the fitted curve at half-maximal effect; nearly all actives have a fitted effect of over 55% in size
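A cellular qHTS used chicken DT40 cells lacking endogenous Tdp1 but carrying stably transfected human TDP1. Compounds were applied without camptothecin, and cell growth kinetics were judged by ATP-dependent luminescence after ≥48 hr.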
TDP1 cell CPT = DT40-hTDP1 cell growth loss with CPT; chicken DT40 Tdp1-/-;hTDP1 cells + 20 nM CPT, ATP luminescence, 48 h; Potency, µM (top dose mostly 46.2 µM), for the others: top-dose activity change, negative = growth inhibition, hits mostly inhibitors; actives 12% (n = 420,000); also: potency is read from the fitted curve at half-maximal effect; nearly all actives have a fitted effect of over 55% in size
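Chicken DT40 Tdp1-/- cells complemented with human TDP1, 400 cells/well, exposed to compounds plus 20 nM camptothecin for at least 48 h at 37 C; viability read as ATP content by CellTiter-Glo luminescence.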
IL1B secr inh = blocks inflammasome-driven IL-1 beta release | THP-1 LPS/ATP IL-1B secretion, AlphaLISA, 16 h; active compounds read low | activity change, % at 57.5 µM | actives 4.7% (n = 360,000) | AID 743279; in the data active = activity change below about -50%; inconclusive = mostly about -30% to -49%
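THP-1 cells pretreated 1 hr with compounds (up to 57.5 uM final), then stimulated with LPS (250 ng/mL final) plus ATP (1.25 mM final); secreted IL-1B measured by AlphaLISA after 16 hr, decreased signal indicating inhibition.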
ELG1 repair inh = ELG1-dependent DNA repair inhibition | HEK293T ELG1-luciferase reporter, luminescence, 16 h; DNA damage induced by 5-fluorouridine | Potency, µM (top dose mostly 46.1 µM), inactives show at the highest dose activity change, negative = inhibition, usual class: inhibitors | actives 2.3% (n = 330,000); also: potency is read from the fitted curve at half-maximal effect; nearly all actives have a fitted effect of over 55% in size
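Luminescence from the luciferase reporter, measured 30 min after ONE-Glo reagent at room temperature, was the read-out. Beforehand, 2,000 cells per well were exposed for 16 hr at 37 °C to 5-fluorouridine together with compound or vehicle.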
An asterisk follows results filed as active; [ ] = another dose, or the depositor's remark. Shown are actives, neighbours in structure and some others; about 19% of the full set was active somewhere. Unless noted, calls follow the shape of the dose curve; as a rule, active = well fitted curve in the direction sought with a large enough effect; inconclusive = small, poorly fitted or top-dose-only effect, or another doubt; inactive = no such curve, though single readings can be large; an effect the other way counts as inactive or inconclusive. Unless noted, % is scaled to controls: 0 for no effect and ±100 for the full control effect.

What do the screens show for `CCOC(=O)c1[nH]c(C)c(C(=O)OCC(=O)NCc2ccc(OC)c(OC)c2)c1C`?
HT1080 IDH1KD tx: -4.3%; HT1080-NT tox: 0.8%; DT40 TDP1 no CPT: inconclusive; TDP1 cell CPT: inconclusive; IL1B secr inh: 12.0; ELG1 repair inh: 11.2µM*

What do the screens show for `Cc1ccc(CNC(=O)NC23CC4CC(CC(C4)C2)C3)cc1`?
HT1080 IDH1KD tx: 15.9%; HT1080-NT tox: -0.4%; DT40 TDP1 no CPT: inconclusive; TDP1 cell CPT: 23.1µM*; IL1B secr inh: -12.1; ELG1 repair inh: -11.9%

Results for COC(=O)c1ccc2nc(-c3ccc(C)cc3)c(Cc3cccc(F)c3)n2c1 ?
HT1080 IDH1KD tx: 5.1%; HT1080-NT tox: -8.5%; DT40 TDP1 no CPT: 20.6µM*; TDP1 cell CPT: 20.6µM*; IL1B secr inh: 30.5

What do the screens show for `C[C@H](O)C(=O)Nc1c(I)c(C(=O)NC(CO)CO)c(I)c(C(=O)NC(CO)CO)c1I`?
DT40 TDP1 no CPT: -27.3%[21.1 µM]; TDP1 cell CPT: 4.0%[21.1 µM]

How did c1csc(-c2cc(N3CCCCC3)c3ccccc3n2)c1 do in these assays?
HT1080 IDH1KD tx: -3.7%; HT1080-NT tox: 2.3%; DT40 TDP1 no CPT: inconclusive; TDP1 cell CPT: -25.5%; IL1B secr inh: -7.7; ELG1 repair inh: -20.9%

What do the screens show for `COc1ccc(NC(=O)c2c(C)oc3ccc(O)c(CN4CCCC(C)C4)c23)cc1Cl` (stereo not given)?
DT40 TDP1 no CPT: 16.4µM*; TDP1 cell CPT: 23.1µM*

What do the screens show for `O=C(NCCN1CCCC1)C1CCC(=O)N(CCCN2CCOCC2)C1` (stereo not given)?
HT1080 IDH1KD tx: -4.9%; HT1080-NT tox: -0.3%; DT40 TDP1 no CPT: -1.7%; TDP1 cell CPT: -13.4%; IL1B secr inh: -15.4; ELG1 repair inh: 0.0%

How did Cc1cccc(C)c1NC(=O)C(c1ccc(-c2ccccc2)cc1)n1c(=O)c(-c2cc3ccccc3[nH]2)nc2ccccc21 (stereo not given) do in these assays?
HT1080 IDH1KD tx: -13.1%; HT1080-NT tox: -2.5%; DT40 TDP1 no CPT: inconclusive; TDP1 cell CPT: inconclusive; IL1B secr inh: 51.7

What do the screens show for `Cc1cc(Sc2nnc(/N=C/N(C)C)s2)c2ccccc2n1`?
HT1080 IDH1KD tx: 18.4µM*; HT1080-NT tox: 14.6µM*; DT40 TDP1 no CPT: 7.31µM*; TDP1 cell CPT: 5.8µM*; IL1B secr inh: -88.8*; ELG1 repair inh: -4.1%

Results for Cc1nnsc1C(=O)Nc1ccc(S(=O)(=O)N2CCCC(C)C2)cc1 (stereo not given) ?
HT1080 IDH1KD tx: -5.8%; HT1080-NT tox: -14.1%; DT40 TDP1 no CPT: inconclusive; TDP1 cell CPT: inconclusive; IL1B secr inh: inconclusive; ELG1 repair inh: -16.8%

What do the screens show for `COc1cccc(CNC(=O)c2sc3nc(C)cc(C)c3c2-n2cccc2)c1OC`?
DT40 TDP1 no CPT: inconclusive; TDP1 cell CPT: 23.1µM*

Results for CCCc1cc(C(=O)Nc2cccc(-c3nn[nH]n3)c2)sc1C ?
HT1080 IDH1KD tx: 8.8%; HT1080-NT tox: 17.8%; DT40 TDP1 no CPT: -3.3%; TDP1 cell CPT: -5.2%; IL1B secr inh: 5.6

Results for CCc1ccccc1OCC(=O)Nc1cccc(S(=O)(=O)NC2=NCCCCC2)c1 ?
HT1080 IDH1KD tx: -29.5%; HT1080-NT tox: -20.9%; DT40 TDP1 no CPT: inconclusive; TDP1 cell CPT: 18.4µM*; IL1B secr inh: inconclusive; ELG1 repair inh: -6.6%

Results for CCNC(=S)N1CCN(c2nc(-c3cccc(OC)c3)cs2)CC1 ?
HT1080 IDH1KD tx: inconclusive; HT1080-NT tox: -19.3%; DT40 TDP1 no CPT: 14.6µM*; TDP1 cell CPT: 10.3µM*; IL1B secr inh: 4.7; ELG1 repair inh: inconclusive

Results for COc1cc(C(=O)O)ccc1OCc1ccncc1 ?
HT1080 IDH1KD tx: 4.7%; HT1080-NT tox: 1.2%; DT40 TDP1 no CPT: -1.3%; TDP1 cell CPT: -3.4%; IL1B secr inh: 1.7; ELG1 repair inh: 11.6%

What do the screens show for `COc1ccc(C(=O)OCC(=O)c2ccc(C3CCCCC3)cc2)cc1`?
HT1080 IDH1KD tx: -8.5%; HT1080-NT tox: -6.2%; DT40 TDP1 no CPT: 20µM*; TDP1 cell CPT: inconclusive; IL1B secr inh: -23.4; ELG1 repair inh: 11.4%

What do the screens show for `CC1=CC(=C2C(=O)c3ccccc3C2=O)C=C(C)N1Cc1ccco1`?
HT1080 IDH1KD tx: -13.7%; HT1080-NT tox: -0.8%; DT40 TDP1 no CPT: 20.6µM*; TDP1 cell CPT: -21.7%; IL1B secr inh: -62.0*; ELG1 repair inh: inconclusive

How did S=C(NCC1CCCCC1)Nc1ccc(Oc2ccccc2)cc1 do in these assays?
HT1080 IDH1KD tx: -16.1%; HT1080-NT tox: 0.0%; DT40 TDP1 no CPT: inconclusive; TDP1 cell CPT: inconclusive; IL1B secr inh: -77.1*; ELG1 repair inh: 3.2%

Results for CCOC(=O)C1=CCC(c2ccccc2Cl)N(S(=O)(=O)c2ccc(C)cc2)C1 (stereo not given) ?
HT1080 IDH1KD tx: -26.1%; HT1080-NT tox: -27.8%; DT40 TDP1 no CPT: inconclusive; TDP1 cell CPT: 14.6µM*; IL1B secr inh: 34.0

What do the screens show for `CCOC(=O)N1CCN(C(=O)c2ccc(Cl)c(S(=O)(=O)N3CCOCC3)c2)CC1`?
HT1080 IDH1KD tx: -1.6%; HT1080-NT tox: 10.4%; DT40 TDP1 no CPT: -15.6%; TDP1 cell CPT: -2.9%; IL1B secr inh: -20.5; ELG1 repair inh: 1.6%

Results for NNS(=O)(=O)c1ccc(Sc2ccccn2)c([N+](=O)[O-])c1 ?
HT1080 IDH1KD tx: 10.0%; HT1080-NT tox: -1.7%; DT40 TDP1 no CPT: -26.7%; TDP1 cell CPT: -7.8%; IL1B secr inh: 2.4; ELG1 repair inh: 0.0%

How did OC(COCCOc1ccc(Br)cc1)CN1CCN(Cc2ccccc2)CC1 (stereo not given) do in these assays?
HT1080 IDH1KD tx: -15.7%; HT1080-NT tox: -14.5%; DT40 TDP1 no CPT: 23.1µM*; TDP1 cell CPT: inconclusive; IL1B secr inh: inconclusive; ELG1 repair inh: -13.8%

What do the screens show for `CCOC(=O)C1CCCN(C(=O)c2sc3nc4n(c(=O)c3c2C)CCC4)C1` (stereo not given)?
HT1080 IDH1KD tx: 0.0%; HT1080-NT tox: 8.5%; DT40 TDP1 no CPT: -17.4%; TDP1 cell CPT: -0.5%; IL1B secr inh: 9.1; ELG1 repair inh: 12.5%

How did Cc1cc(C)c(-n2c(SCCS(=O)(=O)c3ccc(F)cc3)n[nH]c2=O)c(C)c1 do in these assays?
HT1080 IDH1KD tx: 18.4µM*; HT1080-NT tox: inconclusive; DT40 TDP1 no CPT: 23.1µM*; TDP1 cell CPT: 25.9µM*; IL1B secr inh: -97.1*; ELG1 repair inh: 10.6%

Source: PubChem BioAssay
